An excerpt weighted towards active compounds, which were near 6.5% of everything screened.
MK inhibit: S. pneumoniae MK inhibitors, primary screen, biochemical, PK/LDH-coupled NADH absorbance; mevalonate kinase [Streptococcus pneumoniae D39]; purified MK, PK/LDH-coupled NADH absorbance 340 nm; inhibition, % at 10 µM; 65,000 tested, 0.48% active; AID 555, 2006;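 active = ranked among the strongest by inhibition in the single 10 µM screen, a fixed top-ranked set picked for dose follow-up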
Spn PMK inh: S. pneumoniae PMK inhibitors, primary screen, biochemical, mevalonate pathway, pilot trial included; phosphomevalonate kinase (Streptococcus pneumoniae D39); purified PMK, PK/LDH-coupled NADH absorbance 340 nm; inhibition, % at 10 µM; 65,000 tested, 0.49% active;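 active = top-ranked compounds by inhibition in the single 10 µM screen, taking a fixed number of the strongest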;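 note: 0% = full reaction with DMSO carrier and 100% = background rate without enzyme reaction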
Fluor 339 460: intrinsic fluorescence of library compounds, ex339/em460 – biochemical, MLSMR library, data from DPM-DC assay, artefact control, profiling panel. compound autofluorescence, ex339/em460 nm, NADH buffer; active compounds read high; 1 = no-compound wells, NADH background. fluorescence fold increase at 10 µM. 65,000 tested, 5.5% active;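 active = at 10 µM, mean starting fluorescence two-fold or more over control wells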;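 note: signal is the first read of a kinetic run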
DPM-DC inhibit: S. pneumoniae DPM-DC inhibitors, primary screen, biochemical, PK/LDH-coupled NADH fluorescence; diphosphomevalonate decarboxylase (Streptococcus pneumoniae D39); purified DPM-DC; calls only at 10 µM; 65,000 tested, 0.49% active;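 active = the 320 compounds with the highest percent inhibition in the single-dose primary screen, excluding strongly autofluorescent ones, cut at about 32% in these data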;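 note: kinetic rate of NADH fluorescence loss reporting ADP formed by the decarboxylase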
A340 absorber: compound light absorbance at 340 nm, profiling panel, artefact control, biochemical, MLSMR library, data from PS, PMK, MK assays | compound absorbance at 340 nm, fold over control | fold change at 10 µM | 65,000 tested, under 10 active | AID 708, 2007;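 active = at 10 µM dose, initial 340 nm absorbance at least 2 fold that of control wells; inactive = change under 2 fold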;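 note: initial absorbance extrapolated from kinetic A340 decline of NADH oxidation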
NADH enzymes: inhibitors of PK/LDH coupling enzymes, profiling panel, artefact control, biochemical, MLSMR library. coupled PK/LDH NADH assays, four targets. IC50, µM (titrated, usually from 10 µM), for the others: top-dose inhibition. 65,000 tested, 0.02% active. AID 774, 2007;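 active = single-dose screening hits from any of four coupled enzyme assays that gave an IC50 when retested across doses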;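 note: the DPM-DC format reads NADH fluorescence rather than 340 nm absorbance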
Starred values were filed as active, the others as inactive; i = inactive; x = not tested or not shown; + = active, no number.

SMILES | MK inhibit | Spn PMK inh | Fluor 339 460 | DPM-DC inhibit | A340 absorber | NADH enzymes
COc1ccc(C(=O)c2oc3ccc(OC)cc3c2N)cc1 | 7 | 1 | 1.8 | i | 1.1 | 8%
CC1=CC(C)C2C(=O)N(CCCN(C)C)C(=O)C2C1 (stereo unspecified) | 0 | 10 | 1.1 | i | 1 | 3%
Clc1ccccc1OCCCCN1CCCC1 | 40* | 7 | 1.1 | i | 1 | 16%
O=C(Cn1nnc(-c2ccccc2NC(=O)c2cccs2)n1)Nc1ccccc1 | 11 | 15 | 2.4* | i | 0.99 | 13%
Cc1nnc(Sc2nc3c(c(=O)[nH]c(=O)n3C)n2Cc2ccccc2Cl)s1 | 4 | 8 | 1.1 | i | 1.1 | 4%
COc1ccc(NC(=O)c2ccco2)cc1NC(=O)c1ccc(Br)o1 | 9 | 9 | 1.1 | i | 1.1 | 11%
CCOC(=O)c1ccc(Cn2c(-c3ccccc3)nnc2-c2ccccc2)o1 | 4 | 7 | 1.2 | i | 1 | 4%
COc1cc(C(=O)Nc2cc(Cl)ccc2C)c(-n2cnnn2)cc1OC | 7 | 5 | 1.1 | i | 0.98 | 4%
O=C(c1ccccc1Oc1ccccc1)N1CCN(c2ccccc2)CC1 | 8 | 2 | 1.2 | i | 1 | 6%
COC(=O)C1=CN(C)C=C(C(=O)OC)C1c1ccsc1 | 5 | 10 | 2.2* | x | 1 | 8%
Cc1cc(N2CCN(C3CCCC3)CC2)n2nc(C)c(-c3ccccc3)c2n1 | 9 | 13 | 0.79 | + | 1 | 21%
CCC(OC(=O)c1cccs1)C(=O)NC1CCCCC1 (stereo unspecified) | 14 | 9 | 1.1 | i | 0.99 | 8%
O=C1CN(c2nc3ccccc3n3cnnc23)CC(=O)N1CCc1ccccc1 | 7 | 17 | 1 | i | 0.99 | 5%
O=C(C1CCC(=O)N1C1CCCCC1)N1CCN(c2ccc(F)cc2)CC1 (stereo unspecified) | 0 | 18 | 1.1 | i | 1 | 6%
Cc1ccc2cc3cc(C(=O)NCCN4CCOCC4)oc3nc2c1 | 0 | 5 | 3.2* | x | 1.1 | 14%
O=C(NCc1ccco1)c1ccc2c(=O)n(CC3CCCO3)c(=S)[nH]c2c1 (stereo unspecified) | 5 | 10 | 1 | i | 1 | 2%
COc1ccc(-c2ccc(-c3noc(C(C)C)n3)c(OC)n2)cc1 | 7 | 0 | 4* | x | 1.1 | 4%
Cc1cc(N2CCN(C(=O)c3ccco3)CC2)n2nc(-c3cccc(Cl)c3)cc2n1 | 8 | 2 | 0.7 | + | 1 | 15%
CCn1c(-c2ccc(N)cc2)nc2ccccc21 | 4 | 0 | 1.9 | i | 1 | 9%
CCOc1ccc(Cc2nn[nH]n2)cc1 | 5 | 8 | 1 | i | 1 | 2%
COc1cc(-c2nnc(-c3ccncc3)o2)ccc1OCc1ccccc1 | 15 | 11 | 2.4* | i | 1.1 | 9%
CC(=O)N1CCc2cc(S(=O)(=O)NC3CCCc4ccccc43)ccc21 (stereo unspecified) | 0 | 27* | 1.1 | i | 1.1 | 9%
O=C(CNS(=O)(=O)c1ccc(F)cc1)N1CCN(c2ccccc2)CC1 | 6 | 4 | 1.1 | i | 1.1 | 3%
COc1c2c(nc3occc13)C(CCC(C)(C)O)(OC)C(O)CC2 (stereo unspecified) | x | 7 | 1.1 | i | 1.1 | 4%
O=c1[nH]c(-c2cccnc2)nc2ccccc12 | 0 | 3 | 1.1 | i | 1 | 1%
CC1=CCC2C(=O)N(c3ccc(C)c(Br)c3)C(=O)C2C1 (stereo unspecified) | 7 | 0 | 1.1 | i | 1 | 2%
CC(C)Cn1c(N)c(C(=O)NCC2CCCO2)c2nc3ccccc3nc21 (stereo unspecified) | 5 | 3 | 2.1* | x | 1.1 | 4%
C[C@]12CC[C@@H]3c4ccc(OS(=O)(=O)O)cc4CC[C@H]3[C@@H]1CCC2=O | 6 | + | 1.1 | i | 1 | 8%
Clc1ccc(OCc2nnc(SCc3nnc(-c4ccccc4)o3)o2)c(Cl)c1 | 16 | 8 | 1.1 | i | 1 | 8%
c1ccc(-c2nnc(OCCN3CCOCC3)c3ccccc23)cc1 | 0 | 0 | 1 | i | 1 | 0%

Bioassay records (PubChem BioAssay)
